High-throughput results: PubChem, Broad Institute
STK33 inh: STK33 kinase inhibitors, primary screen, biochemical, luminescence, ADP-Glo, MBP substrate. inhibition, % at 12.5 µM. actives 0.44% (n = 27,000). AID 2322, 2010; in the data active = inhibition above about 20%; inconclusive = no clear call, values can overlap the other calls
Target sequence (Q9BYT3 whole entry, looked up): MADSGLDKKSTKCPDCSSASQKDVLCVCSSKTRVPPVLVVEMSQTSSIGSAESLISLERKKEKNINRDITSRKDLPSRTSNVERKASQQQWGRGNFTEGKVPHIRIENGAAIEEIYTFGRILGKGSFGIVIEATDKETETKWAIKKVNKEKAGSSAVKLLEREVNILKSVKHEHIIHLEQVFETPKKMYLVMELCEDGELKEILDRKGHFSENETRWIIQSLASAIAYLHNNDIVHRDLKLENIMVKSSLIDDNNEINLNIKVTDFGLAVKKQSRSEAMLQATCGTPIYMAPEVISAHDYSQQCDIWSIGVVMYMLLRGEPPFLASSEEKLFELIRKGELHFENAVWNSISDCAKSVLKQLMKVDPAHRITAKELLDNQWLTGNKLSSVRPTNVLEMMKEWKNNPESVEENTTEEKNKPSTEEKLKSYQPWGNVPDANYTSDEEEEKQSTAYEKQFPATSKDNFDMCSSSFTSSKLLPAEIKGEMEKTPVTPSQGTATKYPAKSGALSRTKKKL
PD-1 reversal: activators reversing PD-1 mediated T-cell inhibition, primary screen, luminescence, primary human CD4 T cells, PD-L1 beads; CellTiter-Glo 96 h; activation, % (no concentration beside the values); 29,000 tested, under 10 active; call rule not given here;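 note: 0% = median vehicle wells and 100% = positive control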
NOMO-1 viab: NOMO-1 AML cell viability reduction, primary screen, STK33 inhibitor project, CellTiter-Glo luminescence. actives 7.5% (n = 37,000). inhibition, % (test concentration not listed). NOMO-1 AML viability, 72 h; in the data active = inhibition above about 80%; inconclusive = no clear call, values can overlap the other calls
* marks the source's active call; other numbers are inactive results; ? = inconclusive; . = not tested or not shown. The full list was thinned out, with hits kept by preference.

SMILES	STK33 inh	PD-1 reversal	NOMO-1 viab
COc1ccc(C(Nc2cc(C)ccn2)c2ccc3ccc(C)nc3c2O)cc1 (stereo not given)	4.1	.	98.9*
CC(=O)N1C(=N)S/C(=C\c2cc3ccccc3nc2Sc2ccccc2)C1=O	.	1.0	6.6
Cc1ccc(S(=O)(=O)Nc2ccc3c(c2)C(=O)N([C@H](C)CO)C[C@H](C)[C@H](CN(C)C(=O)Nc2cccc4ccccc24)OCCCC[C@@H](C)O3)cc1	5.1	-1.1	110.9*
CS(=O)(=NC(=O)Nc1ccccc1)c1ccccc1 (stereo not given)	.	1.1	11.3
O=C(CSC1CC(=O)N(c2cc(Cl)cc(Cl)c2)C1=O)Nc1ccccc1F (stereo not given)	3.1	.	-2.7
CCOC(=O)COc1c(C#N)sc2c1c(=O)n(-c1ccccc1)c(=S)n2-c1ccccc1	.	-1.0	112.2*
COc1cccc2cc(-c3nnc(SCC(=O)c4ccccc4)n3C)oc12	7.2	-0.7	2.8
C[C@H]1CN([C@@H](C)CO)C(=O)c2cc(NC(=O)CCCN(C)C)ccc2O[C@H]1CN(C)S(=O)(=O)c1ccccc1	.	0.7	-16.6
CC1=C(CO)C(=O)OC([C@@H](C)C2CC[C@H]3C4C[C@H]5O[C@]56[C@@H](O)C=CC(=O)[C@]6(C)C4CC[C@]23C)C1 (stereo not given in full)	1.4	-13.3	119.6*
Cc1cc(-c2ccccc2)nc(SCC(=O)Nc2ccc(OC(F)F)cc2)n1	0.1	0.7	19.6
C[C@H](CO)N1C[C@H](C)[C@H](CN(C)Cc2ccc(Cl)c(Cl)c2)Oc2c(NC(=O)c3ccc(-c4nccs4)cc3)cccc2C1=O	.	-5.2	108.1*
Cc1ccc(S(=O)(=O)Nc2ccc3c(c2)CC(=O)N([C@@H](C)CO)C[C@H](C)[C@@H](CN(C)Cc2ccc(C(=O)Nc4ccccc4N)cc2)O3)cc1	.	1.3	48.1
C[C@H](CO)N1C[C@H](C)[C@H](CN(C)Cc2ccc(C(=O)Nc3ccccc3N)cc2)Oc2c(NC(=O)C3CCCCC3)cccc2C1=O	.	-1.5	126.7*
C[C@H]1CN([C@@H](C)CO)C(=O)c2cc(NC(=O)c3ccncc3)ccc2O[C@H]1CN(C)Cc1ccc(C(F)(F)F)cc1	2.1	-3.2	13.1
CCN1C(=O)c2cccc3c(S(=O)(=O)N4CCCC4C(=O)O)ccc1c23 (stereo not given)	0.2	0.7	-8.3
C[C@H]1CN([C@@H](C)CO)C(=O)c2cc(NS(=O)(=O)c3ccccc3)ccc2O[C@@H]1CN(C)Cc1ccc(C(=O)Nc2ccccc2N)cc1	.	-0.6	23.4
O=C(O)CCc1nc2c3c4c(sc3ncn2n1)CCCC4	0.9	.	-1.0
C[C@H](CO)N1C[C@H](C)[C@H](CN(C)Cc2ccc(C(=O)Nc3ccccc3N)cc2)Oc2ccc(NC(=O)CCC(F)(F)F)cc2CC1=O	.	-6.7	140.9*
C[C@@H]1CN([C@H](C)CO)C(=O)c2cc(NS(=O)(=O)c3cccs3)ccc2O[C@@H]1CN(C)Cc1ccc(-c2ccccc2)cc1	.	-1.4	113.3*
COc1ccc(C)cc1S(=O)(=O)N(C)CC(=O)N1CCOCC1	1.8	0.4	14.7
CC[C@]12CCCN3CCc4c(n(c5ccccc45)C(=O)C1)[C@@H]32	-0.8	4.0	112.4*
C[C@@H]1CN([C@@H](C)CO)C(=O)Cc2cc(NC(=O)Nc3cccc4ccccc34)ccc2O[C@@H]1CN(C)Cc1ccc(-c2ccccc2)cc1	1.1	-0.9	51.6
C[C@@H]1CN([C@H](C)CO)C(=O)c2cc(NC(=O)Nc3cccc4ccccc34)ccc2O[C@H]1CN(C)Cc1ccc(C(=O)Nc2ccccc2N)cc1	.	-1.6	27.0
COc1ccc(NC(=O)CC2Sc3ccc(C(F)(F)F)cc3NC2=O)c(OC)c1 (stereo not given)	0.8	-1.4	30.1
COc1ccc(S(=O)(=O)Nc2ccc3c(c2)C(=O)N([C@H](C)CO)C[C@H](C)[C@H](CN(C)C(=O)Nc2ccc(C(F)(F)F)cc2)OCCCC[C@@H](C)O3)cc1	2.9	-6.0	134.4*
SMILES	STK33 inh	PD-1 reversal	NOMO-1 viab
O=C(CN1C(=O)c2ccccc2S1(=O)=O)Nc1ccc2c(c1)OCCO2	-1.4	.	-7.6
C[C@@H]1CN([C@H](C)CO)C(=O)Cc2cc(NC(=O)Nc3cccc4ccccc34)ccc2O[C@@H]1CN(C)Cc1ccc(Oc2ccccc2)cc1	-6.7	-4.7	110.5*
COc1ccc(OC)c(NC(=O)CSc2nc3ccccc3n2C2CCCCC2)c1	-4.5	.	10.7
CCOc1ccccc1Nc1nc(N)nc(CN2CCCCC2C)n1 (stereo not given)	-2.3	.	27.5
Cc1ccnc(NC(c2cccc(F)c2)c2ccc3ccc(C)nc3c2O)c1 (stereo not given)	1.1	.	115.8*
COc1cc(O)c(C(=O)/C=C/c2ccc(OC)c(OC)c2)c(OC)c1	-0.4	0.1	33.4
CNC[C@H]1Oc2ccc(NC(=O)Nc3ccc4c(c3)OCO4)cc2C(=O)N([C@@H](C)CO)C[C@H]1C	.	.	9.2
CC(C)OC(=O)CSc1nc(-c2ccccc2)cc(C(F)(F)F)c1C#N	4.6	-1.0	14.8
Cc1noc(C)c1S(=O)(=O)Nc1ccc2c(c1)C(=O)N([C@@H](C)CO)C[C@H](C)[C@H](CN(C)C(=O)Nc1cccc3ccccc13)O2	.	-0.4	1.6
Cc1cc(Br)ccc1NCc1ccc2c(c1)OCO2	.	0.3	42.5
C[C@H](CO)N1C[C@H](C)[C@H](CN(C)C(=O)Nc2ccc(C(F)(F)F)cc2)Oc2c(NC(=O)C3CCCCC3)cccc2C1=O	.	-4.0	94.9*
O=C(Nc1cccc([N+](=O)[O-])c1)c1ccc(Cn2nnc3ccccc32)cc1	2.0	.	15.2
CC(C)(C)C(=O)c1cn(CC(=O)Nc2ccccc2)c2ccccc12	-2.5	.	-18.9
Cc1noc(C)c1S(=O)(=O)Nc1ccc2c(c1)C(=O)N([C@H](C)CO)C[C@H](C)[C@H](CN(C)C(=O)Nc1ccc(C(F)(F)F)cc1)OCCCC[C@@H](C)O2	3.3	-5.5	?
C[C@H](CO)N1C[C@H](C)[C@H](CN(C)Cc2ccc(-c3ccccc3)cc2)Oc2c(NC(=O)Nc3ccc4c(c3)OCO4)cccc2C1=O	.	-3.9	120.1*
Cc1ccc(S(=O)(=O)N(Cc2cc3cccc(C)c3[nH]c2=O)c2ccccc2)cc1	-0.7	-3.2	116.5*
CC(C)NC(=O)N(C)C[C@@H]1Oc2ccc(NS(=O)(=O)c3ccc(Cl)cc3)cc2CC(=O)N([C@@H](C)CO)C[C@@H]1C	-6.3	2.7	6.0
COc1ccc(C2=Nc3ccccc3SC(c3ccccc3)C2)cc1 (stereo not given)	.	-0.8	113.4*
C[C@H](CO)N1C[C@H](C)[C@H](CN(C)C(=O)Nc2cccc3ccccc23)Oc2ncc(C#Cc3cccc(F)c3)cc2C1=O	5.8	.	.
C[C@H]1CN([C@@H](C)CO)C(=O)c2cc(NC(=O)CCC(F)(F)F)ccc2O[C@H]1CN(C)Cc1ccc(C(F)(F)F)cc1	.	-2.5	32.1
C[C@H](CO)N1C[C@H](C)[C@@H](CN(C)S(=O)(=O)c2ccc(F)cc2)Oc2ccc(NC(=O)CCCN(C)C)cc2C1=O	-0.8	-0.8	-2.7
O=C(Oc1ccccc1N(C(=O)c1ccccc1)S(=O)(=O)c1ccccc1)c1ccccc1	.	-0.7	4.3
